Screening results from PubChem BioAssay.
SENP8 block-1: SENP8 protease inhibitors, primary screen, biochemical, luminescence; inhibition, % at 10 µM; actives 1.2% (n = 330,000); purified SENP8, Z-RLRGG-aminoluciferin cleavage; in the data active = inhibition above about 50%
SENP7 inh: SENP7 protease inhibitors, primary screen, biochemical, luminescence, uHTS | recombinant SENP7, Z-RLRGG-aminoluciferin luminescence, 40 min | inhibition, % at 5 µM | actives 1.5% (n = 330,000) | AID 434973, 2010;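 active = inhibition above about 50% at the single test dose, limit read from the data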;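 note: plate controls were DMSO with enzyme for no effect and no enzyme buffer wells for full effect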
SENP8 block-2: human SENP8 protease inhibitors, primary screen, biochemical, fluorescence, Nedd8 protein substrate, uHTS; inhibition, % at 20 µM; recombinant SENP8; AID 602440, 2012; Sentrin-specific protease 8 (Homo sapiens), Q96LD8; actives 0.64% (n = 360,000); in the data active = inhibition mostly above about 40%, no sharp cut-off; inactive = mostly below about 27%
SENP6 block: SENP6 protease inhibitors, primary screen, biochemical, luminescence, uHTS | actives 1.8% (n = 330,000) | inhibition, % at 10 µM | AID 2599, 2010 | Sentrin-specific protease 6 (Homo sapiens), Q9GZR1 | Recombinant SENP6 catalytic domain, aminoluciferin luminescence;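 active = inhibition above about 50% at the single tested dose, limit read from the data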;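 note: plate controls were DMSO wells with enzyme for no effect and DMSO wells lacking enzyme for full effect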
Target sequence (Q9GZR1 628-1112 limits assumed): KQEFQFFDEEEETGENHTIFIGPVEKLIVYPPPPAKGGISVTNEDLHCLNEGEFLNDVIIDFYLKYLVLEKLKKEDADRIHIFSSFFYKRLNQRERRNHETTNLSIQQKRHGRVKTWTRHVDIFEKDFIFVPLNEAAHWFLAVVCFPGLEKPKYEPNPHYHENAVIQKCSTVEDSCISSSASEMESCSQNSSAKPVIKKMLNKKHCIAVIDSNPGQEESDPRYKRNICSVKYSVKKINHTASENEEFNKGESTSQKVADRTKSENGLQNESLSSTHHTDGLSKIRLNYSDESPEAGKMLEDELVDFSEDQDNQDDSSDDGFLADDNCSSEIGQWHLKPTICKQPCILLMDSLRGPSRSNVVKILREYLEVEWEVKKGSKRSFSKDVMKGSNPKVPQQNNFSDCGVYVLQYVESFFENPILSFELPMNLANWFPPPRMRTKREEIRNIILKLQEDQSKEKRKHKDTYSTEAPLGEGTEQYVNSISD
PPC-1+TRAIL kill: compounds killing PPC-1 cancer cells with TRAIL present, primary screen, TRAIL potentiator project, ATPLite luminescence, uHTS | PPC-1 cells + TRAIL, ATPLite viability luminescence | cell killing (% activity), % at 4 µM or 5 µM | actives 0.41% (n = 220,000);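 active = cell killing above 50% in the first pass at 4 µM, then a duplicate retest at 5 µM averaging 50% or more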;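 note: plate controls were cells with TRAIL plus DMSO for no effect and medium-only wells lacking cells for full effect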
TRAIL sens C8: viability loss with TRAIL in NB7+C8 cells, primary screen, TRAIL sensitizer project, cell-based, ATPlite luminescence; inhibition (viability loss, TRAIL sensitization), % at 10 µM; actives 1% (n = 360,000); AID 624354, 2012;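 active = compounds causing at least 50% loss of cell viability in the single-dose screen, relative to plate controls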
The depositor's hits bear a star; i = inactive; x = not tested or not shown; ! = repeats disagree. Shown are actives, neighbours in structure and some others; about 3% of the full set was active somewhere.

SMILES | SENP8 block-1 | SENP7 inh | SENP8 block-2 | SENP6 block | PPC-1+TRAIL kill | TRAIL sens C8
O=C(CCS(=O)(=O)c1ccc(Br)cc1)Nc1ccccn1 | -7 | 0 | 6 | 0 | 66* | -1
CCCCOc1cccc(C2/C(=C(\O)c3ccc4c(c3)OCCO4)C(=O)C(=O)N2CCN2CCOCC2)c1 (configuration not stated) | -6 | 14 | -17 | 2 | x | -7
Cc1ccc(C(=O)Nc2nc3ccccc3c(=O)s2)cc1 | -13 | 44 | 8 | -16 | 40 | 61*
CCN1C(=O)/C(=c2\o/c(=C3\C=Cc4ccccc4N3CC)c(=O)n2CC)SC1=S | x | x | 13 | x | 24 | -11
Cc1cc(NC(=O)COC(=O)COc2ccc3c4c(c(=O)oc3c2)CCC4)no1 | 2 | -3 | -140 | 2 | 7 | -3
CCOC(=O)c1ccc2c(c1)nc(-c1ccccn1)n2CC | -9 | 0 | -58 | -6 | x | 56*
N#CC1=C(N)C(C#N)(C#N)[C@H](c2ccoc2)[C@H]2CN(Cc3ccccc3)CC=C12 | 84* | 77* | -498 | 91* | 20 | 21
Cc1c(N2C(=O)/C(=C/c3ccc(N(C)C)cc3)N(C)C2=S)c(=O)n(-c2ccccc2)n1C | x | x | 44* | x | x | -16
Cc1ccccc1OCC(=O)Nc1ccc(N2CCN(C)CC2)c(Cl)c1 | -2 | 1 | 6 | -20 | x | 29
O=C(Nc1ccc(-c2nc3ccccc3o2)cc1)c1ccc(N2CCOCC2)c([N+](=O)[O-])c1 | -5 | -3 | -24 | -28 | 5 | 43
Cc1cccc(NC2=C/C(=N/S(=O)(=O)c3cccs3)c3ccccc3C2=O)c1 | x | x | 103* | x | 51* | 95*
Cc1nn(-c2ccccc2)c(Cl)c1/C=C1\SC(=S)N(CCCCCC(=O)O)C1=O | -23 | 6 | 54* | -12 | 2 | 9
CCN1CCN(c2ccc(S(=O)(=O)N3CCCCC3)cc2NC(=O)c2ccccc2)CC1 | -7 | 11 | 7 | -10 | x | 21
Cc1ccc(SCc2nc(-c3ccccn3)no2)cc1 | -10 | 18 | 11 | 16 | -20 | -4
O=C(COC(=O)c1ccc(S(=O)(=O)Nc2ccccc2)cc1)NCCC1=CCCCC1 | 7 | -10 | 14 | 11 | -4 | -5
CCOC(=O)c1sc(N=NC2=C(O)CCCC2=O)c(C(=O)OCC)c1C | 0 | 3 | 53* | 3 | 25 | -8
C=CCNC(=O)COC(=O)c1ccc(Cl)c(S(=O)(=O)N(Cc2ccccc2)c2ccccc2)c1 | -7 | 1 | 3 | 8 | 33 | 4
COc1cc(CCCN2CCNC[C@@H]2Cc2ccc(O)cc2)cc(OC)c1OC | 1 | 5 | 12 | -2 | x | -3
CC1=NN(c2ccccc2)C(=O)C1 | -5 | -3 | 49* | -8 | -7 | -5
COC(CNC(=O)c1ccc2c3c(onc13)-c1ccccc1C2=O)OC | 23 | 25 | 102* | 45 | 4 | 46
Cc1cccc(NC(=O)CNC(=O)CSc2nc(N)cc(N)n2)c1C | -7 | -6 | 11 | -21 | x | 0
CCOc1cc(/C=C2\N=C(SCC)SC2=O)cc([N+](=O)[O-])c1OC(C)=O | 27 | 3 | 36 | 26 | 19 | -14
Cc1ccc([C@H]2C[C@H](n3cc(C4CC4)nn3)[C@@H](O)CN2C(=O)C2CCCCC2)cc1 | x | x | 20 | x | x | -4
CC1(C(=O)Nc2ccc3c(c2)OCCO3)CCN1Cc1ccc(-c2ccccn2)cc1 (configuration not stated) | x | x | 18 | x | x | -4
Cc1ccc(CSc2nc3ccncc3n2CC(=O)Nc2cc(C)cc(C)c2)cc1 | 3 | -2 | 0 | -2 | 19 | 51*
SMILES | SENP8 block-1 | SENP7 inh | SENP8 block-2 | SENP6 block | PPC-1+TRAIL kill | TRAIL sens C8
O=C(O)COc1ccc(NC(=O)c2ccc3c(c2)C(=O)N(C2CCCCC2)C3=O)cc1 | x | x | 16 | x | x | 17
O=C1CN(c2nc(-c3cccnc3)nc3sc4c(c23)CCCC4)CCN1 | -8 | -7 | -431 | 0 | 14 | 19
CCN(CC)C(=O)CSc1ncnc2c(-c3ccc(OC)cc3)nsc12 | 52* | 34 | x | 51* | x | x
N#Cc1ccc(NC(=O)C2=COCCO2)cc1 | -1 | 3 | 10 | -6 | x | 7
O=S(=O)(c1ccc2c(c1)C(=NO)c1cc(S(=O)(=O)N3CCCCC3)ccc1-2)N1CCCCC1 | -6 | 7 | -271 | -18 | 95* | 91*
O=c1c(N=Nc2ccc(O)cc2)c(-c2ccccc2)[nH]n1-c1ccc([N+](=O)[O-])cc1 | 6 | 4 | 56* | 3 | -19 | 8
CCOc1ccc(C(=O)N/N=C/c2ccccc2[N+](=O)[O-])cc1 | 9 | 8 | -20 | 16 | 52* | 76*
O=C(CCC1CCCCC1)Nc1cccnc1 | -23 | -13 | 36* | -8 | 20 | -14
O=S(=O)(c1ccc(Br)cc1)N1CCN(c2ccc3nnc(-c4ccccc4)n3n2)CC1 | 9 | 3 | -74 | 3 | -7 | 51*
COc1cc(/C=C2\S/C(=N/S(=O)(=O)Cc3ccccc3)NC2=O)c([N+](=O)[O-])cc1OC | 1 | 5 | 10 | 12 | -3 | 7
O=C(N/N=C/c1c(Cl)cccc1Cl)c1ccc(F)cc1 | -9 | -9 | 3 | -16 | -7 | -2
Cc1ccccc1C(=O)Nc1ccc2c(c1)CCCN2C(=O)c1cccs1 | 38 | 31 | 13 | 45 | x | 35
CCN(C(=O)CSc1ncccn1)c1cccc2ccccc12 | -4 | 2 | -1 | 0 | x | -8
CCn1c(C)cc(C=C2C(=O)c3ccccc3C2=O)c1C | x | x | 14 | x | 9 | 49
CC1Sc2ccc(S(=O)(=O)CCC(=O)NC3CCCCC3C)cc2NC1=O (configuration not stated) | -11 | 10 | 11 | -7 | x | 5
CCOC(=O)N1CCN(C(=O)Nc2ccc3nc(C)sc3c2)CC1 | -3 | -2 | -122 | -4 | 16 | 2
CCc1ccc2[nH]c(O)c(N=NC3=NC(=O)CS3)c2c1 | -2 | -2 | 27* | -16 | 6 | -7
CCOC(=O)C1=C(CC)Nc2ccccc2N=C1NC(=O)Nc1ccc(Cl)c(Cl)c1 | 1 | 9 | 24 | 8 | -8 | 56*
CCCCn1c(N)c(N(CCOC)C(=O)CN2C(=O)C3CCCCC3C2=O)c(=O)[nH]c1=O (configuration not stated) | -10 | -2 | -7 | -4 | x | -13
Cc1nc(SCC(=O)Nc2nccs2)c(C#N)c(C)c1C | -11 | 0 | i | -6 | x | 80*
CC12CCC(=O)C=C1CCCC2=O (configuration not stated) | x | x | 12 | x | x | -9
Cc1onc(-c2c(F)cccc2Cl)c1C(=O)Nc1nc2ccccc2[nH]1 | -12 | -9 | 13 | 4 | -11 | 49*
